From PubChem BioAssay (Tox21)
Unmarked numbers belong to inactive results. Records with an inconclusive call do not appear. A call without a number means that no potency is given here. Calls of active or inactive are those of the source. Unless noted, the call rests on the fitted dose curve; in most records, active means well fitted curve in the direction sought with a large enough effect in the repeat runs; inconclusive means weak or mixed curves; inactive means no such curve, though single readings can be large; an effect the other way counts as inactive or inconclusive.

How the values were obtained:
[1] = qHTS assay to identify small molecule agonists of the estrogen receptor alpha (ER-alpha) signaling pathway in the presence of an antagonist - cell viability counter screen (AID 1259386);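 further: series mostly up to about 92 µM; cells exposed to compounds for 22 h at 37 °C before the viability read; nearly all actives have a fitted effect of over 30% in size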
Outline: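 ICI-182,780 at 10.0nM final accompanies the compound titration (15 concentrations, 22hr, 37C) on VM7Luc4E2 cells. The CellTiter-Fluor fluorescence readout runs in the same wells as the luciferase assay.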

[2] = target: Progesterone receptor (Homo sapiens) (UniProt P06401); experiment: qHTS assay to identify small molecule agonists of the progesterone receptor (PR) signaling pathway (AID 1346784; calls by dose curve; further: nearly all actives have a fitted effect of over 30% in size)
Progesterone receptor (Homo sapiens), sequence (P06401 whole entry, looked up): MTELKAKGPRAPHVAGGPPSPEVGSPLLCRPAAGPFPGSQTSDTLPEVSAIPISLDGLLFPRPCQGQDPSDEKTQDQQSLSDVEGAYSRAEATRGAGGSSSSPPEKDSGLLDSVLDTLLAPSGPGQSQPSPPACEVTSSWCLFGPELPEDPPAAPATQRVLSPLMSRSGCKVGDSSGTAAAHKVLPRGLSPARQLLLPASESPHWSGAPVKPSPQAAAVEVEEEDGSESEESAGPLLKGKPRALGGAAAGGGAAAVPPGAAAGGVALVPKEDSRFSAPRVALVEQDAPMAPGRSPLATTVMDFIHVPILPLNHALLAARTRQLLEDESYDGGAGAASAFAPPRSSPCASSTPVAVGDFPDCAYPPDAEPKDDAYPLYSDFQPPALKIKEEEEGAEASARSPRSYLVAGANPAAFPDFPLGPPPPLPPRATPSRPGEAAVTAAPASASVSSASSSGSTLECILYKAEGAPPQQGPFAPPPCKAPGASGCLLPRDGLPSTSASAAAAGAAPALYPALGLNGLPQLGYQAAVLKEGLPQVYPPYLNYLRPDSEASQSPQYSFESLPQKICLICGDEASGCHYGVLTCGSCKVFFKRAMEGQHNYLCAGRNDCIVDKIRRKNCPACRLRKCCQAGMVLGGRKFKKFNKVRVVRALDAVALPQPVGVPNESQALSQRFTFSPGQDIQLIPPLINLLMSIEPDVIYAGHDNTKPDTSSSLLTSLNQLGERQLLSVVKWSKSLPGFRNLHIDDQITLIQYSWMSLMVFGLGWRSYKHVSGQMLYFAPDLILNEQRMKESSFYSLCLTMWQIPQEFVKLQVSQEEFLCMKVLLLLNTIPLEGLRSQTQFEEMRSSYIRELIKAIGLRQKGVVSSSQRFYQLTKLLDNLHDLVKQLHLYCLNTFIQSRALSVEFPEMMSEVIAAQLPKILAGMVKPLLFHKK
Outline: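 HEK 293T PR-UAS-bla reporter cells, 2% charcoal-stripped FBS; 6 hr settle at 37C/5% CO2, compound (DMSO) 16 hr, LiveBLAzer B/G FRET substrate 2 hr RT, fluorescence intensity read.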

[3] = qHTS assay to identify small molecule antagonists of the progesterone receptor (PR) signaling pathway - cell viability counter screen (AID 1346798); further: series mostly up to about 92 µM; nearly all actives have a fitted effect of over 50% in size
Outline: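 Luminescence readout (CellTiter-Glo, 30 min, RT) of viability in PR-UAS-bla HEK293T cells exposed to compound and R5020 agonist for 16 hr at 37C, 5% CO2; run in the same wells as the beta-lactamase reporter read.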

[4] = qHTS assay to identify small molecule antagonists of the TGF-beta/Smad signaling pathway - cell viability counter screen (AID 1346824); further: nearly all actives have a fitted effect of over 50% in size
Outline: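 Cytotoxicity counter-screen run in the same wells as the beta-lactamase Smad reporter read: CellTiter-Glo luminescence after 30 min at room temperature. HEK 293T SBE-bla cells had 5 hr compound exposure at 37 C with TGF-beta1 (0.25 ng/mL stock).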

[5] = qHTS assay to identify small molecule agonists of the TGF-beta/Smad signaling pathway - cell viability counter screen (AID 1346829); further: top concentration of the series differs between compounds; nearly all actives have a fitted effect of over 45% in size
Outline: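 Tox21 qHTS format: SBE-bla HEK 293T cells treated with DMSO-dissolved compounds for 5 hr; CellTiter-Glo luminescence after 30 min at room temperature.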

[6] = target: Thyrotropin-releasing hormone receptor (Homo sapiens) (UniProt P34981); experiment: qHTS assay to identify small molecule antagonists of the thyrotropin-releasing hormone receptor (TRHR) signaling pathway (AID 1346877; active means well fitted inhibition curve with a large enough effect in the repeat runs, not every such curve was filed as active; further: series mostly up to about 51 µM)
Thyrotropin-releasing hormone receptor (Homo sapiens), sequence (P34981 whole entry, looked up): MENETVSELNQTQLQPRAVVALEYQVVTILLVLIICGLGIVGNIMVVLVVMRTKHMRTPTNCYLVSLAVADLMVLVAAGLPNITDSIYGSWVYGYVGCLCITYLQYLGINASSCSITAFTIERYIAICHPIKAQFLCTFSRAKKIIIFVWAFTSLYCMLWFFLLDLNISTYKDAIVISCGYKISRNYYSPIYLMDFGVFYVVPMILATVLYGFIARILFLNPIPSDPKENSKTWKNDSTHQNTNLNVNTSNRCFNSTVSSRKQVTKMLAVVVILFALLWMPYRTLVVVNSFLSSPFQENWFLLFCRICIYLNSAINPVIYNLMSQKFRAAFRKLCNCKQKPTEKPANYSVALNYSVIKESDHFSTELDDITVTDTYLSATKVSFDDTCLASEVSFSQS
Outline: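 Screening used HEK293 cells engineered with TRHR, with a brief 5 min room-temperature compound exposure preceding addition of TRH to 1 nM. The read-out was kinetic calcium-dye fluorescence, concentration-response from 15 doses in triplicate.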

[7] = target: Thyrotropin-releasing hormone receptor (Homo sapiens) (UniProt P34981); experiment: qHTS assay to identify small molecule agonists of the thyrotropin-releasing hormone receptor (TRHR) signaling pathway (AID 1346891; calls by dose curve;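 further: HEK293 cells expressing TRHR with calcium dye readout; series mostly up to about 58 µM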)
Outline: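 HEK293/TRHR cells, 1500 per well, 18 h 37 °C; Ca dye 2 h 37 °C; pin-tool compound addition (agonist mode); kinetic fluorescence 3 min, 1 s reads; 15 concentrations, triplicate.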

[8] = Human pregnane X receptor (PXR) small molecule agonists, qHTS cell viability counter screen (AID 1346977); further: nearly all actives have a fitted effect of over 50% in size
Outline: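 Fluorescence read-out (CellTiter-Fluor) of viability in PXR-Luc HepG2 cells, multiplexed with the luciferase agonist read. Compounds in DMSO added after 5hr plating; 24hr total exposure at 37C, 5% CO2.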

[9] = Caspase-3/7 induction in HepG2 cells by small molecules, qHTS assay (AID 1346978); further: nearly all actives have a fitted effect of over 15% in size
Outline: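 Caspase-3/7 induction was measured by Caspase-Glo 3/7 luminescence (30 min, room temperature) after a 17 hr compound exposure of wild-type HepG2 cells seeded at 2,000 per well and pre-incubated 5 hr.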

[10] = Caspase-3/7 induction in CHO-K1 cells by small molecules, qHTS cell viability counter screen (AID 1346979); further: nearly all actives have a fitted effect of over 35% in size; further: potency means the concentration at half of the fitted maximal effect
Outline: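 CHO-K1 wt, 1,500 cells/well; 5hr pre-incubation 37C/5% CO2; compound pin transfer (DMSO); 16hr exposure; CellTiter-Fluor added, 1hr, fluorescence read.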

[11] = Caspase-3/7 induction in CHO-K1 cells by small molecules, qHTS assay (AID 1346980); further: nearly all actives have a fitted effect of over 15% in size
Outline: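 Luminescent Caspase-Glo 3/7 read (30min, room temperature) quantified apoptosis induction. Cells were wild-type CHO-K1, treated with compound for 17hr at 37 C and 5% CO2.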

[12] = Caspase-3/7 induction in HepG2 cells by small molecules, qHTS cell viability counter screen (AID 1346981); further: series mostly up to about 92 µM; nearly all actives have a fitted effect of over 30% in size
Outline: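 Multiplexed with the caspase-3/7 assay: HepG2 cells, 16 hr compound treatment, CellTiter-Fluor viability detection by fluorescence.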

[13] = target: Nuclear receptor subfamily 1 group I member 2 (Homo sapiens) (UniProt O75469); experiment: Human pregnane X receptor (PXR) small molecule agonists, qHTS assay (AID 1346982); further: nearly all actives have a fitted effect of over 35% in size; further: potency means the concentration at half of the fitted maximal effect
Nuclear receptor subfamily 1 group I member 2 (Homo sapiens), sequence (O75469 whole entry, looked up): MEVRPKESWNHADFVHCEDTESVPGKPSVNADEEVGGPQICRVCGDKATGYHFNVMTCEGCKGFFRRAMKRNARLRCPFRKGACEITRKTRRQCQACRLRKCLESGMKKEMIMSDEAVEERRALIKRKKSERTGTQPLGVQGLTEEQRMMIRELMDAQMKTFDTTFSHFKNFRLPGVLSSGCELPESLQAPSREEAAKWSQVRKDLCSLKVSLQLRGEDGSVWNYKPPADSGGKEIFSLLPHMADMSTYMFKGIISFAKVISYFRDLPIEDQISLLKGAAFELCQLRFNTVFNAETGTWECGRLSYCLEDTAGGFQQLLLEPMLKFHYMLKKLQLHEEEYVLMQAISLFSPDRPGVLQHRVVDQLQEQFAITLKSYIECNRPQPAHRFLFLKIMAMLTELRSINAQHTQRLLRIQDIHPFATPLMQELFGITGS
Outline: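 We seeded PXR-Luc HepG2 cells in assay medium containing 5% charcoal-stripped FBS, added compounds 5 hr later, incubated 24 hr, and read luminescence with ONE-Glo reagent.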

[14] = target: Acetylcholinesterase (Homo sapiens) (UniProt P22303); experiment: Acetylcholinesterase (AChE) small molecule antagonists: colormetric cell-based qHTS assay (AID 1347395; calls by dose curve; further: nearly all actives have a fitted effect of over 30% in size; further: potency means the concentration at half of the fitted maximal effect)
Acetylcholinesterase (Homo sapiens), sequence (P22303 whole entry, looked up): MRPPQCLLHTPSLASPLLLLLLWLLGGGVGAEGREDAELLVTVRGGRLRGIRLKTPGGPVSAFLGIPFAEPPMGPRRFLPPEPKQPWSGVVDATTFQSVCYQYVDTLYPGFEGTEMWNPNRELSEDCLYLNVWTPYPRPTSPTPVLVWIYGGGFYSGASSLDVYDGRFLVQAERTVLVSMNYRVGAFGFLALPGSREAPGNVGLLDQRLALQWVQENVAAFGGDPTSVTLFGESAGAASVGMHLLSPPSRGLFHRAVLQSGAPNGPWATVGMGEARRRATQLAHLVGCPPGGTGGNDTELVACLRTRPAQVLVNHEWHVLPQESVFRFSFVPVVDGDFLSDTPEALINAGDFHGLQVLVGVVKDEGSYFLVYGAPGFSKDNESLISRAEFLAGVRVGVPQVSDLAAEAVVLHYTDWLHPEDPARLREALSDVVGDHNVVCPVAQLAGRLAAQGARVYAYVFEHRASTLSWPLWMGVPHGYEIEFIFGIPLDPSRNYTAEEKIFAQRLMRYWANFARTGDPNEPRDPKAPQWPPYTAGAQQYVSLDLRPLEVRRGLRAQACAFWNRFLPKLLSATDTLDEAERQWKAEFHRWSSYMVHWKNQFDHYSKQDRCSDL
Outline: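 SH-SY5Y cells; cpd 30 min 37 C; + DTNB/acetylthiocholine, 90 min 37 C; colorimetric thiocholine read; qHTS.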

[15] = target: Acetylcholinesterase (Homo sapiens) (UniProt P22303); experiment: Acetylcholinesterase (AChE) small molecule antagonists: enzyme-based qHTS assay (AID 1347397; calls by dose curve; further: nearly all actives have a fitted effect of over 55% in size; further: potency means the concentration at half of the fitted maximal effect); settings: Potency: AChE enzyme activity inhibition
Outline: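 Absorbance-based detection of thiocholine with DTNB served as the read-out. Recombinant human AChE was exposed to compound for 30 min at RT before a 10 min RT incubation with acetylthiocholine.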

[16] = qHTS assay to identify small molecule agonists of the progesterone receptor (PR) signaling pathway - cell viability counter screen (AID 1346799; calls by dose curve; further: nearly all actives have a fitted effect of over 45% in size)
Outline: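 HEK293T PR-UAS-bla, 3,000 cells/well, 2% charcoal-stripped FBS; 6 h settle, compound 16 h at 37C/5% CO2; LiveBLAzer 2 h RT, then CellTiter-Glo 30 min RT, luminescence read.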

[17] = qHTS assay to identify small molecule agonists of the TGF-beta/Smad signaling pathway (AID 1346859; active means well fitted activation curve with a large enough effect in the signal ratio in the repeat runs, not every such curve was filed as active; the % refers to the signal ratio; further: series mostly up to about 77 µM)
Outline: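 Read-out: fluorescence at 460 and 530 nm (405 nm excitation) after a 2 hr room-temperature incubation with beta-lactamase FRET substrate. SBE-bla HEK 293T cells had been treated with test compounds for 5 hr at 37 C.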

[18] = target: Nuclear receptor subfamily 1 group I member 2 (Rattus norvegicus) (UniProt Q9R1A7); experiment: Rat pregnane X receptor (rPXR) activation by small molecules, qHTS assay (AID 1346983); settings: rPXR luciferase reporter cells, One-Glo luminescence, 24 h; max activation: active compounds read high; further: nearly all actives have a fitted effect of over 20% in size; further: potency means the concentration at half of the fitted maximal effect
Nuclear receptor subfamily 1 group I member 2 (Rattus norvegicus), sequence (Q9R1A7 whole entry, looked up): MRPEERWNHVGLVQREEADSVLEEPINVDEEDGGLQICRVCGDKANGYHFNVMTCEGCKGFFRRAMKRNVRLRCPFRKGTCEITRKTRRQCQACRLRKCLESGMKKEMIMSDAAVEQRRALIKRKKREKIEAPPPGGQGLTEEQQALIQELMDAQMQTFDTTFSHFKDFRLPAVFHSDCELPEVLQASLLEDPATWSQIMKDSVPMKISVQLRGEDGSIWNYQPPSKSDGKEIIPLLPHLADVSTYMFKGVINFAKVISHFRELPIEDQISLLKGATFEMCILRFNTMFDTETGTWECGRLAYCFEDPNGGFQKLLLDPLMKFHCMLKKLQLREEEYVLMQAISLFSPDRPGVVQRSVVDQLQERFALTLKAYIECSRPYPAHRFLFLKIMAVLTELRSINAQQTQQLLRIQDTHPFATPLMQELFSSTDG
Outline: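 Luminescent readout (One-Glo luciferase, 30 min room temperature) followed 24 hr compound treatment at 37 C of rPXR cells plated 2,000 per well and preincubated 5hr; qHTS format with compounds delivered in DMSO.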

[19] = target: Nuclear receptor subfamily 1 group I member 2 (Homo sapiens) (UniProt O75469); experiment: Human pregnane X receptor (PXR) activation by small molecules, qHTS assay (AID 1346985); further: nearly all actives have a fitted effect of over 40% in size
Outline: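 DPX-2 cells (HepG2 co-transfected with a PXR response element and a CYP3A4-promoter luciferase construct) were seeded at 2,000 per well, rested 5 hr at 37C, then exposed to DMSO-dissolved compounds for 24 hr. Activation was read as luciferase luminescence.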

## COC(=O)C(C)N(C(=O)Cc1ccccc1)c1c(C)cccc1C (stereo not drawn)
[1]
  Potency: inactive
[2]
  Potency: inactive
[3]
  Potency: inactive
[4]
  Potency: inactive
[5]
  Potency: inactive
[6]
  Potency: inactive
[7]
  Potency: inactive
[8]
  Potency: inactive
[9]
  Potency: inactive
[10]
  Potency: inactive
[11]
  Potency: inactive
[12]
  Potency: inactive
[13]
  Potency: 10.9 µM (active)
[14]
  Potency: inactive
[15]
  Potency: inactive

## CCOC(=O)C(Cl)C(C)=O (stereo not drawn)
[1]
  Potency: inactive
[2]
  Potency: inactive
[3]
  Potency: inactive
[16]
  Potency: inactive
[4]
  Potency: inactive
[5]
  Potency: inactive
[17]
  outcome: inactive
[6]
  Potency: inactive
[8]
  Potency: inactive
[9]
  Potency: inactive
[10]
  Potency: inactive
[11]
  Potency: inactive
[12]
  Potency: inactive
[13]
  Potency: inactive
[15]
  Potency: inactive

## O=C1C(=O)c2cccc3cccc1c23
[1]
  Potency: inactive
[2]
  Potency: inactive
[3]
  Potency: inactive
[16]
  Potency: inactive
[4]
  Potency: inactive
[5]
  Potency: inactive
[17]
  outcome: inactive
[6]
  Potency: inactive
[7]
  Potency: inactive
[8]
  Potency: inactive
[10]
  Potency: 21.7 µM (active)
[11]
  Potency: inactive
[12]
  Potency: inactive
[13]
  Potency: 54.4 µM (active)
[14]
  Potency: inactive
[15]
  Potency: inactive

## CO/N=C(/C(=O)OC)c1ccccc1COc1ccccc1C
[1]
  Potency: inactive
[2]
  Potency: inactive
[3]
  Potency: inactive
[4]
  Potency: inactive
[6]
  Potency: inactive
[7]
  Potency: inactive
[9]
  Potency: inactive
[10]
  Potency: 2.73 µM (active)
[11]
  Potency: inactive
[13]
  Potency: 8.63 µM (active)
[14]
  Potency: inactive
[15]
  Potency: inactive

## ClC=C(Cl)Cl
[1]
  Potency: inactive
[2]
  Potency: inactive
[16]
  Potency: inactive
[4]
  Potency: inactive
[5]
  Potency: inactive
[17]
  outcome: inactive
[6]
  Potency: inactive
[7]
  Potency: inactive
[8]
  Potency: inactive
[9]
  Potency: inactive
[10]
  Potency: inactive
[11]
  Potency: inactive
[12]
  Potency: inactive
[13]
  Potency: inactive
[18]
  max activation: -0.508%
[19]
  Potency: inactive
[14]
  Potency: inactive
[15]
  Potency: inactive

## O=[N+]([O-])C(Br)(CO)CO
[1]
  Potency: inactive
[2]
  Potency: inactive
[16]
  Potency: inactive
[4]
  Potency: inactive
[5]
  Potency: inactive
[17]
  outcome: inactive
[6]
  Potency: inactive
[7]
  Potency: inactive
[8]
  Potency: inactive
[9]
  Potency: inactive
[10]
  Potency: 61.1 µM (active)
[11]
  Potency: inactive
[12]
  Potency: inactive
[13]
  Potency: inactive
[18]
  max activation: -5.03%
[19]
  Potency: inactive
[14]
  Potency: 79.6 µM (active)
[15]
  Potency: 63.3 µM (active)

## CCOC(=O)CBr
[1]
  Potency: inactive
[2]
  Potency: inactive
[3]
  Potency: inactive
[16]
  Potency: inactive
[4]
  Potency: inactive
[5]
  Potency: inactive
[17]
  outcome: inactive
[7]
  Potency: inactive
[8]
  Potency: inactive
[9]
  Potency: inactive
[10]
  Potency: inactive
[11]
  Potency: inactive
[12]
  Potency: inactive
[13]
  Potency: inactive
[14]
  Potency: inactive
[15]
  Potency: inactive

## CC(C)=CCOc1c2occc2cc2ccc(=O)oc12
[1]
  Potency: inactive
[2]
  Potency: inactive
[3]
  Potency: inactive
[16]
  Potency: inactive
[4]
  Potency: inactive
[5]
  Potency: inactive
[17]
  outcome: inactive
[6]
  Potency: inactive
[7]
  Potency: inactive
[8]
  Potency: inactive
[9]
  Potency: inactive
[10]
  Potency: inactive
[11]
  Potency: inactive
[12]
  Potency: inactive
[13]
  Potency: inactive
[14]
  Potency: inactive
[15]
  Potency: inactive

## CC(=O)[C@H]1CC[C@H]2[C@@H]3CC[C@H]4C[C@](C)(O)CC[C@]4(C)[C@H]3CC[C@]12C
[1]
  Potency: inactive
[2]
  Potency: inactive
[3]
  Potency: inactive
[16]
  Potency: inactive
[4]
  Potency: inactive
[5]
  Potency: inactive
[17]
  outcome: inactive
[6]
  Potency: inactive
[7]
  Potency: inactive
[8]
  Potency: inactive
[9]
  Potency: inactive
[10]
  Potency: inactive
[11]
  Potency: inactive
[12]
  Potency: inactive
[13]
  Potency: inactive
[18]
  Potency: 3.98 µM (active)
[19]
  Potency: inactive
[14]
  Potency: inactive
[15]
  Potency: inactive

## CCOP(=S)(Oc1ccc([N+](=O)[O-])cc1)c1ccccc1 (stereo not drawn)
[1]
  Potency: inactive
[2]
  Potency: inactive
[3]
  Potency: inactive
[4]
  Potency: inactive
[5]
  Potency: inactive
[17]
  outcome: inactive
[6]
  Potency: inactive
[7]
  Potency: inactive
[8]
  Potency: inactive
[9]
  Potency: inactive
[10]
  Potency: inactive
[11]
  Potency: inactive
[12]
  Potency: inactive
[13]
  Potency: inactive
[14]
  Potency: inactive
[15]
  Potency: inactive

## O=NN1CCNCC1
[1]
  Potency: inactive
[2]
  Potency: inactive
[3]
  Potency: inactive
[16]
  Potency: inactive
[4]
  Potency: inactive
[5]
  Potency: inactive
[17]
  outcome: inactive
[8]
  Potency: inactive
[9]
  Potency: inactive
[11]
  Potency: inactive
[12]
  Potency: inactive
[13]
  Potency: inactive
[14]
  Potency: inactive
[15]
  Potency: inactive

## CCCCC(CC)COP(=O)(Oc1ccccc1)Oc1ccccc1 (stereo not drawn)
[1]
  Potency: inactive
[2]
  Potency: inactive
[3]
  Potency: inactive
[16]
  Potency: inactive
[4]
  Potency: inactive
[5]
  Potency: inactive
[17]
  outcome: inactive
[6]
  Potency: inactive
[7]
  Potency: inactive
[8]
  Potency: inactive
[9]
  Potency: inactive
[10]
  Potency: inactive
[11]
  Potency: inactive
[12]
  Potency: inactive
[13]
  Potency: 7.7 µM (active)
[14]
  Potency: inactive
[15]
  Potency: inactive
